{"source": "PubChem BioAssay AID602252", "about": "(Broad Institute, 2012)", "note": "The campaign covered roughly 300,000 compounds. About 2,700 (0.9%) were called active.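 The calls were made as follows: active = mean inhibition of at least 30% with at least half of replicates also reaching 30%; inconclusive = no clear call, values can overlap the other calls; inactive = the rest.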 The list comes from a sample in which actives are over-represented; it also holds similar structures and randomly drawn compounds.", "data": [{"target": "Golgi-associated PDZ and coiled-coil motif-containing protein (Homo sapiens) (UniProt Q9HD26)", "test": "blockade of CAL PDZ-reporter peptide interaction – biochemical, fluorescence polarization, untagged CAL PDZ, HTS, primary screen (AID 602252);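 also: 0% = DMSO neutral control and 100% = excess unlabeled competitor peptide PRC23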", "settings": "purified CAL PDZ, TMR-peptide fluorescence polarization, 1 h; at 24.9 µM; active compounds read high", "values": [{"molecule": "CCOC(=O)c1nnn(-c2nc(OC)nc(N(C)C)n2)c1-c1ccccc1", "inhibition": "14.6% (inactive)"}, {"molecule": "O=C(Nc1c(Br)cc2c(c1Br)Cc1ccccc1-2)C(F)(F)F", "inhibition": "-4.34% (inactive)"}, {"molecule": "CCCN(CC(=O)NC(=O)NC1CCCCC1)CC(=O)Nc1cc(Cl)ccc1Cl", "inhibition": "-3.68% (inactive)"}, {"molecule": "Cc1cc(C)cc(OCC(=O)Nc2ccc(N3CCOCC3)cc2N2CCOCC2)c1", "inhibition": "-3.82% (inactive)"}, {"molecule": "CC(=O)Oc1ccc(OC(C)=O)c2c1C1C=CC2CC1", "inhibition": "3.2% (inactive)"}, {"molecule": "CC(=O)Nc1ccc(NC(=O)COc2ccc(-c3ccccc3)cc2)cc1", "inhibition": "-4.37% (inactive)"}, {"molecule": "CCOc1ccc(-c2nc(C)sc2CC(=O)O)cc1", "inhibition": "-0.665% (inactive)"}, {"molecule": "Cc1cccc(OCC(=O)OCC(=O)Nc2ccc(Cl)cn2)c1", "inhibition": "74.8% (active)"}, {"molecule": "O=c1[nH]c2ccc(S(=O)(=O)N3CCCC3)cc2[nH]1", "inhibition": "-3.37% (inactive)"}, {"molecule": "COc1ccc(C)cc1NC(=O)CN1c2cccc3cccc(c23)S1(=O)=O", "inhibition": "-0.836% (inactive)"}, {"molecule": "CC(CN1CCOCC1)OC(=O)c1ccc(Cl)cc1Cl", "note": "(stereo unspecified)", "inhibition": "-2.34% (inactive)"}, {"molecule": "CN(Cc1ccc(F)cc1)C(=O)COc1ccc2ccccc2c1", "inhibition": "-2.25% (inactive)"}, {"molecule": "O=C(NCc1ccccc1)c1cccc(NC(=O)C2CCCCC2)c1", "inhibition": "-1.61% (inactive)"}, {"molecule": "O=C(OCC(=O)N1CCN(C(=O)c2ccco2)CC1)c1c(Cl)cccc1Cl", "inhibition": "-0.558% (inactive)"}, {"molecule": "CC(C)NC(=S)N1CCN(C(c2ccccc2)c2ccccc2)CC1", "inhibition": "-1.91% (inactive)"}, {"molecule": "O=C1c2oc3ccccc3c(=O)c2C(c2cccc(O)c2)N1c1ccccn1", "note": "(stereo unspecified)", "inhibition": "-1.77% (inactive)"}, {"molecule": "CCc1nnc(NC(=O)c2cc(S(=O)(=O)N3CCCCC3)ccc2C)s1", "inhibition": "77.7% (active)"}, {"molecule": "CN(C(=O)C1CCOC1)c1nnc(-c2cccnc2)s1", "note": "(stereo unspecified)", "inhibition": "5.89% (inactive)"}, {"molecule": "O=C(Nc1cccc(S(=O)(=O)N2CCCCC2)c1)c1cncc(Br)c1", "inhibition": "0.772% (inactive)"}, {"molecule": "O=C(CSc1nnc(CN2CCCC2)n1-c1ccc(F)cc1)c1ccc2c(c1)OCO2", "inhibition": "-2.04% (inactive)"}, {"molecule": "Cn1cccc1/C=C1\\SC(=S)N(NC(=O)c2ccc(Cl)cc2)C1=O", "inhibition": "64.1% (active)"}, {"molecule": "COc1ccccc1C(CNC(=O)c1ccc(C)c(S(=O)(=O)N2CCCCC2)c1)N(C)C", "note": "(stereo unspecified)", "inhibition": "-4.72% (inactive)"}, {"molecule": "CCOc1ccc(NC(=O)c2nc(SCC)ncc2Cl)cc1", "inhibition": "-1.2% (inactive)"}, {"molecule": "Cc1ccc(N=Cc2c(O)cc(C)oc2=O)c(C)c1", "inhibition": "-1.38% (inactive)"}, {"molecule": "N#CC1=C(N)Oc2cc(N)ccc2C1c1ccccc1", "note": "(stereo unspecified)", "inhibition": "2.39% (inactive)"}, {"molecule": "Cc1cccc(OCc2nnc(SCc3nc4cc(C(F)(F)F)ccc4c(=O)[nH]3)o2)c1", "inhibition": "1.6% (inactive)"}, {"molecule": "COCCN1C(=O)c2oc3c(C)cc(C)cc3c(=O)c2C1c1cccc(O)c1", "note": "(stereo unspecified)", "inhibition": "47.9% (active)"}, {"molecule": "CCOC(=O)CNC(=O)/C=C/c1c(Cl)cccc1Cl", "inhibition": "-4.11% (inactive)"}, {"molecule": "CCCCNC(=O)c1ccc(-n2c(=S)[nH]c3ccccc3c2=O)cc1", "inhibition": "41.5% (active)"}, {"molecule": "COCc1nnc(NC(=O)CS(=O)(=O)Cc2ccccc2)s1", "inhibition": "-3.64% (inactive)"}, {"molecule": "O=C(COC(=O)c1ccccn1)NNC(=O)c1ccc(Br)cc1", "inhibition": "-0.344% (inactive)"}, {"molecule": "O=C(O)C(=Cc1ccccc1[N+](=O)[O-])c1ccccc1", "inhibition": "-1.54% (inactive)"}, {"molecule": "CNN/C(N=Cc1ccc([N+](=O)[O-])s1)=N\\S(=O)(=O)c1cc(C)c(Cl)cc1SCc1ccccc1", "inhibition": "66.8% (active)"}, {"molecule": "CC(C)N(C(=O)CSc1nnc(NC2CC2)s1)c1ccccc1", "inhibition": "31.5% (active)"}, {"molecule": "O=C(NCCC(=O)N1O[C@@H]2C=C[C@H]1C2)OCC1c2ccccc2-c2ccccc21", "inhibition": "-5.2% (inactive)"}, {"molecule": "CCOc1ccc(NC(=O)CN(C)CC(=O)Nc2cccc(Cl)c2C)cc1OCC", "inhibition": "-7.09% (inactive)"}]}]}
